Assay outcomes from PubChem BioAssay.
A selection: hits, their analogues and other compounds. The true share with any hit is near 6.9%.
JMJD2A Tudor inh = JMJD2A Tudor domain (human) inhibition. AlphaScreen JMJD2A-Tudor / H3K4me3 peptide binding. O75164. 4.4% of 390,000 active. AID 504339. Potency, µM (highest dose often 114 µM), inactives show top-dose activity change, negative = inhibition, usual class: inhibitors; further: on the % scale 0 is the no-effect control and ±100 the full control effect; nearly all actives have a fitted effect of over 50% in size
HP1b binding inh = HP1-beta chromodomain-methylated histone interaction inhibition; P83916; AlphaScreen HP1-beta / biotin-H3K9me3 peptide binding; Potency, µM (titrated, usually from 114 µM), inactives show at the top dose activity change, negative = inhibition, actives largely listed as inhibitors; 0.56% of 390,000 active; AID 540317; further: nearly all actives have a fitted effect of over 70% in size
Target sequence (P83916 whole entry, looked up): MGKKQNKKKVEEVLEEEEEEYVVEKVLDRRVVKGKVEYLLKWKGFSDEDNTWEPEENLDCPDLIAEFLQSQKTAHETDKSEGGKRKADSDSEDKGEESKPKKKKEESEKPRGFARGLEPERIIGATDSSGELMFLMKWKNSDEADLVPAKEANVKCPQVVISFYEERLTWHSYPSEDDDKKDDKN
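Compound inhibition of the preformed complex between 50 nM HP1-beta and 50 nM biotinylated H3K9me3 peptide was read by AlphaScreen. Buffer was PBS pH 7.4 with 0.01% Tween-20. Incubations ran 30 min at room temperature, with 10 ug/mL donor/acceptor beads.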
VDR inh = blocks the human vitamin D receptor. VDR-SRC2-3 peptide fluorescence polarization, 2 h. Potency, µM, for inactives: max response, negative = inhibition, actives largely listed as inhibitors. 0.93% of 400,000 active. AID 504847; further: on the % scale 0 is the no-effect control and ±100 the full control effect
Target sequence (P11473 whole entry, looked up): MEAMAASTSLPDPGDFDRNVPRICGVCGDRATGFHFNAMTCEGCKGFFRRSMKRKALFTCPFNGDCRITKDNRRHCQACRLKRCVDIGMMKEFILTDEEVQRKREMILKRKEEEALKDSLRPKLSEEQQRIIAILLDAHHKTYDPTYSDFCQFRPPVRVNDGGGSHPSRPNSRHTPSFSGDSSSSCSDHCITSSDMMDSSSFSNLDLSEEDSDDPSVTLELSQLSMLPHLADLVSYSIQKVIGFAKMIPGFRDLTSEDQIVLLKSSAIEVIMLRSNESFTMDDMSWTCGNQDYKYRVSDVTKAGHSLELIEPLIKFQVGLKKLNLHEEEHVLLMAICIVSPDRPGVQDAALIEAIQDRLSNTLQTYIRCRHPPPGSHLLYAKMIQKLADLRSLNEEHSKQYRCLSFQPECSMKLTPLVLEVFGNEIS
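FP read-out; VDR + SRC2-3 coactivator peptide; 23 nl compound by pintool; 2 h RT incubation; reagents held at 4 deg C, protected from light.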
L3MBTL1 inh = inhibitors of human L3MBTL1; Potency, µM (highest dose often 57.1 µM), without a hit: top-dose activity, negative = inhibition, hits mostly inhibitors; AlphaScreen L3MBTL1–H3K9me1 peptide binding; Q9Y468; 0.66% of 230,000 active; further: on the % scale 0 is the no-effect control and ±100 the full control effect; nearly all actives have a fitted effect of over 60% in size
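Read-out is AlphaScreen signal from streptavidin donor and nickel chelate acceptor beads (10 ug/mL final each) bridging L3MBTL1 (50 nM) and biotinylated K9-monomethylated H3(1-15) peptide (75 nM), after 30 min compound exposure at room temperature.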
BAZ2B inh = blocks human BAZ2B; Potency, µM (series often up to 114 µM), inactives show at the highest dose activity change, negative = inhibition, hits mostly inhibitors; AlphaScreen BAZ2B-H3K14Ac peptide displacement; 4.4% of 360,000 active; Q9UIF8; AID 504333; further: on the % scale 0 is the no-effect control and ±100 the full control effect; nearly all actives have a fitted effect of over 60% in size
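Compounds, titrated to a top concentration of 110 uM, were incubated 30 min at room temperature with preformed BAZ2B/acetyl-K14 H3 peptide complex (50 nM each). Proximity signal was measured by AlphaScreen after 20 min with beads.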
PLK1 PBD inh = inhibitors of human PLK1 polo-box domain binding; P53350; Plk1 PBD binding of FITC phosphopeptide, fluorescence polarization; Potency, µM, for the others: max response, negative = inhibition, most hits filed as inhibitors; 2.8% of 360,000 active; AID 720504; further: series mostly up to about 57 µM; on the % scale 0 is the no-effect control and ±100 the full control effect; nearly all actives have a fitted effect of over 65% in size
* marks the source's active call; other numbers are inactive results; ? = inconclusive; / = no result given; [ ] = another dose, or the depositor's remark. The call rests on the fitted dose curve; in most records, active means well fitted curve in the direction sought with a large enough effect; inconclusive means small, poorly fitted or top-dose-only effect, or another doubt; inactive means no such curve, though single readings can be large; an effect the other way counts as inactive or inconclusive. Potency means the concentration at half of the fitted maximal effect.

SMILES	JMJD2A Tudor inh	HP1b binding inh	VDR inh	L3MBTL1 inh	BAZ2B inh	PLK1 PBD inh
Cc1nn(CC(=O)NCc2ccccc2)c(=O)c2cccn12	6%	45%	2%	/	-2%	2%
Cc1nnsc1S(=O)c1ccc(Cl)cc1 (stereo not drawn)	-9%	33%	-4%	/	-4%	-12%
CCOC(=O)C1=C(c2ccccc2)N=c2s/c(=C\c3cc(OC)c(OC)c(OC)c3)c(=O)n2C1c1cccs1 (stereo not drawn)	-20%	18%	16%	-13%	?	-7%
COc1ccc(CN2C(=O)c3ccccc3NC2c2ccc(OC)c(COc3ccc(NC(C)=O)cc3)c2)cc1 (stereo not drawn)	-24%	/	/	/	/	/
CCOC(=O)C1CCN(C(=O)Cn2nc(CC)n3cccc3c2=O)CC1	?	10%	?	/	-16%	27µM*
COc1ccc(-c2c(C)nn3c(-c4ccccc4)cc(-c4ccccc4)nc23)cc1	?	?	-1%	/	14%	/
CC(=O)Nc1ccc2c(COC(=O)[C@H](C)N3C(=O)C4CCCCC4C3=O)cc(=O)oc2c1 (stereo partly drawn)	-28%	20%	21%	-1%	-1%	-5%
CC(=O)Nc1ccc(S[C@@H](CCN2CC[C@H](C(C)(C)C)CCC2=O)c2ccccc2)cc1	-35%	27%	?	-2%	?	8.4µM*
COc1ccc(/C=C2/SC(=O)N(CC(O)Cn3c4ccccc4c4ccccc43)C2=O)cc1 (stereo not drawn)	79µM*	-3%	?	-8%	-36%	30µM*
O=C(O)c1cccc(S(=O)(=O)Nc2ccc(O)c(Sc3nc4ccccc4s3)c2)c1	-10%	30%	-27%	-10%	-2%	21µM*
CCCN1CCN(CC2=C(C(=O)OCC)C(c3cccc(OC)c3OC)NC(=O)N2)CC1 (stereo not drawn)	0%	38%	-7%	/	-4%	/
Cc1ccccc1OCC(O)CN1CCN(C)CC1 (stereo not drawn)	-27%	20%	-2%	-5%	?	0%
CCCn1cc(S(=O)(=O)CC(=O)N2CCc3ccccc32)c2ccccc21	?	-16%	?	0%	-31%	30µM*
Clc1ccccc1OCCn1ccnc1	4.5µM*	45µM*	-1%	/	79µM*	0%
Cc1cccc(N2CCN(S(=O)(=O)c3ccc4c(c3)CCCN4C(=O)C3CCC3)CC2C)c1 (stereo not drawn)	-19%	47%	-4%	/	-20%	-1%
CCc1cccc(C)c1NC(=O)Cn1ccn(-c2cccc(OC)c2)c(=O)c1=O	6%	27%	11%	/	2%	/
Cc1ccc(NC(=O)COc2coc(CN3CCc4ccccc43)cc2=O)c(C)c1	?	-19%	1%	-15%	50µM*	-11%
CCCCC1CCC(C(=O)N(CCCC)c2c(N)n(CCCC)c(=O)[nH]c2=O)CC1 (stereo not drawn)	-12%	-3%	6%	/	-15%	-12%
CC(=O)NCCNc1ncnc2ccc(-c3ccccc3C#N)cc12	/	/	-7%	/	/	/
O=C1NN(c2ccccc2)C(=O)C1=Cc1ccccc1O	/	/	/	/	/	27µM*
O=C(c1cccc(Cl)c1)N1CCN(C2CCCCC2)CC1	7.9µM*	?	-29%	37%	?	2%
COc1ccc(N2CCN(CC(=O)Nc3ncc(C)s3)CC2)cc1	-30%	0%	-15%	/	-12%	?
CCN(CC)c1ccc(C(NC(=O)C(C)C)c2ccc3cccnc3c2O)cc1 (stereo not drawn)	/	/	/	/	/	-3%
COc1cccc(-c2csc(NC(=O)Oc3ccccc3)n2)c1	89µM*	?	24%	-14%	?	-21%
O=C(O)c1ccc2c(=O)n(-c3ccccc3)c(=S)[nH]c2c1	6%	47%	9%	/	-19%	5%
SMILES	JMJD2A Tudor inh	HP1b binding inh	VDR inh	L3MBTL1 inh	BAZ2B inh	PLK1 PBD inh
Brc1ccc(NC2=Nc3ccccc3CC2)cc1	?	?	?	-4%	-27%[57.1 µM]	12µM*
O=c1n(Cc2ccc(F)cc2Cl)c2ccccc2c2nc(-c3ccccc3)nn12	-8%	10%	7%	/	-9%	/
COc1ccc(NS(=O)(=O)c2ccc3[nH]c4c(c3c2)CCCC4)c(OC)c1	?	-32%	19%	/	?	/
NC(=O)C1CCCN(CC(O)COCc2ccc(Cl)cc2)C1 (stereo not drawn)	18µM*	-32%	-7%	/	50µM*	0%
Clc1ccc(-c2nn3c(-c4ccncc4)nnc3s2)c(Cl)c1	/	/	/	9%	/	/
CC1C/C(=N/Nc2ccc([N+](=O)[O-])cc2[N+](=O)[O-])CC(C)(C)C1 (stereo not drawn)	5.6µM*	8.9µM*	17%	?	10µM*	-1%
COc1cc2nc(C3CCC3)nc(N3CCN(c4ccccn4)CC3)c2cc1OC	?	-16%	-14%	-14%	50µM*	3%
Cc1ccsc1/C=N/n1c(-c2ccccn2)n[nH]c1=S	3.2µM*	32%	-13%	32µM*	8.9µM*	-9%
O=C(N/N=C/c1ccccn1)c1cccc([N+](=O)[O-])c1	-18%[11.4 µM]	26%	-8%	-25%	45µM*	-6%
CC(=O)c1n[nH]nc1NC(=O)c1ccccc1	20µM*	6%	23%	/	50µM*	-6%
C=CCNC1=C(Cl)C(=O)c2ccccc2C1=O	45µM*	50µM*	-7%	?	32µM*	-7%
CN1CCN(Cc2cccc(Oc3ccccc3)c2)CC1	-20%	18%	5%	/	0%	6%
CCCCCNC(=O)C(=O)NCC(c1ccc2c(c1)OCO2)N1CCOCC1 (stereo not drawn)	0%	11%[57 µM]	-6%	/	0%	/
O=C1Cc2cc(S(=O)(=O)N3CCN(c4ccc(O)cc4)CC3)ccc2N1	126µM*	/	/	/	/	/
COc1cccc(Cn2nnc(C(=O)NCc3ccc(Cl)cc3Cl)c2N)c1	0%	6%	-4%	/	-4%	/
COc1ccc(NS(=O)(=O)c2ccc3[nH]c4c(c3c2)CCCC4)cc1Cl	?	-3%	18%	/	?	/
CCOC(=O)c1cccc(NC(=O)c2cc3c(=O)n(C)c4ccccc4c3n2C)c1	-13%	33%	-5%	/	?	/
CC1(C)Cc2cccc(OCC(=O)NCCOc3ccccc3)c2O1	20µM*	-15%	?	/	-15%	21µM*
N#CCC(=O)Nc1ccc(C(=O)N2CCN(c3ccccn3)CC2)cc1	-11%	-3%	-5%	/	-12%	4%
CC(C)(C)NC(=O)COc1ccc(CNCCc2ccccc2)cc1	-4%	32%	10%	9%	-17%	3%
Cc1cc(-n2c(C)cc(C(=O)CCl)c2C)no1	-22%	42%	-8%	-6%	/	13µM*
N=C1/C(=C\c2ccc(OC(=O)c3ccccc3)cc2)C(=O)N=C2SC(N3CCOCC3)=NN12	?	-7%	-5%	-1%	?	24µM*
Cc1ccc(S(=O)(=O)N2CCN(c3nc(C)nc4sc(C)c(C)c34)CC2)cc1	/	/	/	4%	8%	/
